In assay [1] the target is Cell division control protein 42 homolog (Homo sapiens) (UniProt P60953). The assay is described as follows: inhibition of fluorescent GTP binding to constitutively active Cdc42 – biochemical, multiplex bead flow cytometry, Bodipy-FL-GTP, dose response (AID 1333;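 active means fitted half-maximal concentration within the tested dose range, moderate curve steepness, a statistically real signal drop, and little compound fluorescence or tag-binding interference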). Background: Flow cytometry measures light scatter and fluorescence of single cells or particles in a stream.
Assay [2] has the same target. The assay is described as follows: inhibition of fluorescent GTP binding to wildtype Cdc42 – biochemical, multiplex bead flow cytometry, Bodipy-FL-GTP, dose response (AID 1334;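 active means fitted half-maximal concentration within the tested range, moderate curve steepness, significant signal drop, and little compound fluorescence or bead-linkage interference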). Conditions: bead-based flow cytometry, Bodipy-FL-GTP binding to GST-Cdc42; at 100 µM (top of the series) unless noted.
Assay [3] concerns the target GTPase HRas (Homo sapiens) (UniProt P01112). The assay is described as follows: Ras wt fluorescent GTP loading blockade – biochemical, wildtype, multiplex bead flow cytometry, dose response (AID 1335). Conditions: bead-based flow cytometry, Bodipy-GTP binding to GST-Ras; at 100 µM (top of the series) unless noted.
In assay [4] the test system is Ras-related protein Rab-7a (dog), GTP binding. The assay is described as follows: blockers of fluorescent GTP binding to Rab7 – biochemical, wildtype, multiplex bead flow cytometry, dose response (AID 1336; call rule not given here).
Assay [5] has as its target Ras-related C3 botulinum toxin substrate 1 (Homo sapiens) (UniProt P63000). The assay is described as follows: inhibition of wildtype Rac1 nucleotide loading – biochemical, multiplex bead flow cytometry, dose response (AID 1340;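 active means dose curve with midpoint inside tested range, moderate steepness, plateau gap beyond fit error, low compound glow and bead-link interference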). The following applies: GST-Rac1 beads, Bodipy-FL-GTP binding; at 100 µM (top of the series) unless noted.
The target of assay [6] is GTPase HRas (Homo sapiens) (UniProt P01112). The assay is described as follows: blockade of GTP loading onto mutant Ras – biochemical, activated mutant, multiplex bead flow cytometry, dose response (AID 1341;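 active means dose-response curve with midpoint inside the tested range, moderate steepness, significant amplitude and little compound fluorescence or bead-attachment interference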;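 further: GST-tagged constitutively activated Ras mutant immobilized on beads and multiplexed with other GTPases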).

The structures appear in SMILES notation. For part of these data: Results with a measured potency or affinity are listed apart. The source made the active and inactive calls.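 How the source made its calls, unless noted: active means fitted half-maximal concentration within 10 nM to 100 µM, steepness 0.5 to 2, significant signal drop, low assay interference; inactive means the rest.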

GTPase HRas (Homo sapiens), sequence (P01112 whole entry, looked up): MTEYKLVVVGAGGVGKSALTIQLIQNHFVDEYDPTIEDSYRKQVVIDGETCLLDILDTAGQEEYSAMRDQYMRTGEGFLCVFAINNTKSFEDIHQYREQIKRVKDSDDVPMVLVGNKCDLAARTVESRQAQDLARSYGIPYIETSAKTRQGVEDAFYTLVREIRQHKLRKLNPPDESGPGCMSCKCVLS
Cell division control protein 42 homolog (Homo sapiens), sequence (P60953 whole entry, looked up): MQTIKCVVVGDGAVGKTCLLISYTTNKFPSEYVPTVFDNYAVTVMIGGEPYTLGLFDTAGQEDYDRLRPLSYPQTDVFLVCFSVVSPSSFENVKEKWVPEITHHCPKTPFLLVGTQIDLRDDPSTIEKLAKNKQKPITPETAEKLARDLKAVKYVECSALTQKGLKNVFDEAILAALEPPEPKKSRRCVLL

For `Clc1ccc(Cn2ncc3c(N4CCOCC4)ncnc32)cc1`, the molecule was called inactive in assay [1], in assay [4] and in assay [6]. For the same molecule, the fluorescence, percent of control (lower = inhibition) in assay [2] turned out to be 50.5%. For the same molecule, in assay [3], the GTP binding, percent of control stood at 66.4%. In assay [5], this molecule returned a GTP binding signal, raw median fluorescence (lower = inhibition) (MCF (arbitrary fluorescence units)) of 209.

`O=c1[nH]c(N/N=C\c2ccc3c(c2)OCO3)nc2ccccc12`: the molecule was classed as inactive in assay [1], in assay [4] and in assay [6]. Moreover, the fluorescence, percent of control (lower = inhibition) in assay [2] worked out at 80.8%. The GTP binding, percent of control in assay [3] worked out at 118%. Further, in assay [5], the GTP binding signal, raw median fluorescence (lower = inhibition) (MCF (arbitrary fluorescence units)) came to 202.

With `Cc1cc(C(F)(F)F)c(C#N)c(SCC(=O)Nc2nc3ccccc3s2)n1`, the molecule was called inactive in assay [1], in assay [4] and in assay [6]. For the same molecule, in assay [2], the fluorescence, percent of control (lower = inhibition) came to 89.9%. The same molecule gave a GTP binding, percent of control in assay [3] of 105%. Also, in assay [5], the GTP binding signal, raw median fluorescence (lower = inhibition) (MCF (arbitrary fluorescence units)) came to 188.

Turning to `Cc1ccccc1-n1c(SCc2c(C)noc2C)nnc1-c1cccnc1`, the molecule was classed as inactive in assay [1], in assay [4] and in assay [6]. Moreover, the fluorescence, percent of control (lower = inhibition) in assay [2] worked out at 104%. For the same molecule, the GTP binding, percent of control in assay [3] is 179%. The molecule further had a GTP binding signal, raw median fluorescence (lower = inhibition) (MCF (arbitrary fluorescence units)) in assay [5] of 195.

As to `COC(=O)C1=C(C)NC(=O)/C1=C\c1cc(C)n(-c2c(C)cccc2C)c1C`, the result in assay [1], in assay [4] and in assay [6] was inactive. The fluorescence, percent of control (lower = inhibition) in assay [2] came out at 37%. This molecule displayed a GTP binding, percent of control in assay [3] of 84.9%. For the same molecule, in assay [5], the GTP binding signal, raw median fluorescence (lower = inhibition) (MCF (arbitrary fluorescence units)) was 308.

Consider `C=CCNc1nc(=S)[nH]c2cc(OC)c(OC)cc12`, for which the result in assay [1], in assay [4] and in assay [6] was inactive. The fluorescence, percent of control (lower = inhibition) in assay [2] turned out to be 31.2%. The molecule further returned a GTP binding, percent of control in assay [3] of 69.1%. This molecule returned a GTP binding signal, raw median fluorescence (lower = inhibition) (MCF (arbitrary fluorescence units)) in assay [5] of 148.

Turning to `S=c1[nH]nc(-c2ccc3ccccc3n2)n1-c1ccccc1Cl`, the molecule was classed as inactive in assay [1], in assay [4] and in assay [6]. Moreover, in assay [2], the fluorescence, percent of control (lower = inhibition) amounted to 45.1%. In assay [3], this molecule displayed a GTP binding, percent of control of 60.2%. The GTP binding signal, raw median fluorescence (lower = inhibition) (MCF (arbitrary fluorescence units)) in assay [5] was 165.

Turning to `O=C(COc1ccccc1[N+](=O)[O-])Nc1cc(Cl)ccc1C(=O)O`, the outcome in assay [1], in assay [4] and in assay [6] was inactive. The fluorescence, percent of control (lower = inhibition) in assay [2] worked out at 32.7%. For the same molecule, in assay [3], the GTP binding, percent of control is 75.6%. In addition, in assay [5], the GTP binding signal, raw median fluorescence (lower = inhibition) (MCF (arbitrary fluorescence units)) stood at 215.

For the molecule `O=C(CCN1CCCC1Cc1ccccc1)c1ccc2c(c1)OCCO2` (stereo not given), the call in assay [1], in assay [4] and in assay [6] was inactive. Besides, in assay [2], the fluorescence, percent of control (lower = inhibition) amounted to 31.5%. Further, the GTP binding, percent of control in assay [3] turned out to be 82.4%. Moreover, the GTP binding signal, raw median fluorescence (lower = inhibition) (MCF (arbitrary fluorescence units)) in assay [5] was found to be 236.

Turning to `O=C1c2ccccc2-n2c1nc1ccccc1c2=O`, the result in assay [1], in assay [4] and in assay [6] was inactive. Also, the fluorescence, percent of control (lower = inhibition) in assay [2] worked out at 35.1%. In assay [3], this molecule registered a GTP binding, percent of control of 78.8%. Also, the GTP binding signal, raw median fluorescence (lower = inhibition) (MCF (arbitrary fluorescence units)) in assay [5] is 204.

Consider `CNC(=O)COC(=O)c1cc(NC(=O)c2ccco2)c(OC)c(OC)c1`, for which the outcome in assay [1], in assay [4] and in assay [6] was inactive. Moreover, the fluorescence, percent of control (lower = inhibition) in assay [2] was 39.3%. In assay [3], this molecule came in with a GTP binding, percent of control of 78%. The molecule also displayed a GTP binding signal, raw median fluorescence (lower = inhibition) (MCF (arbitrary fluorescence units)) in assay [5] of 158.

`O=C(O)c1cn(CCOc2ccccc2Cl)c2ccccc12`: the molecule was classed as inactive in assay [1], in assay [4] and in assay [6]. The fluorescence, percent of control (lower = inhibition) in assay [2] was determined as 99.8%. In addition, the GTP binding, percent of control in assay [3] came out at 110%. This molecule yielded a GTP binding signal, raw median fluorescence (lower = inhibition) (MCF (arbitrary fluorescence units)) in assay [5] of 86.

As to `CC1=NC(=O)C(N=Nc2ccccc2C(=O)O)N1c1ccccc1` (stereo not given), the result in assay [1], in assay [4] and in assay [6] was inactive. For the same molecule, in assay [2], the fluorescence, percent of control (lower = inhibition) is 28.8%. The same molecule showed a GTP binding, percent of control in assay [3] of 69.9%. The molecule also yielded a GTP binding signal, raw median fluorescence (lower = inhibition) (MCF (arbitrary fluorescence units)) in assay [5] of 180.

Consider `O=C(NCc1ccc(F)cc1)C(c1ccccc1)N(CC1CCCO1)C(=O)Cn1nnc2ccccc21` (stereo not given), for which the outcome in assay [1], in assay [4] and in assay [6] was inactive. Further, in assay [2], the fluorescence, percent of control (lower = inhibition) came to 53.6%. The GTP binding, percent of control in assay [3] is 70.1%. In assay [5], this molecule had a GTP binding signal, raw median fluorescence (lower = inhibition) (MCF (arbitrary fluorescence units)) of 0.

`COc1ccc(-c2nn(-c3ccccc3)cc2C(=O)NCCCn2ccnc2)cc1`: the call in assay [1], in assay [4] and in assay [6] was inactive. The fluorescence, percent of control (lower = inhibition) in assay [2] came out at 49.1%. The same molecule yielded a GTP binding, percent of control in assay [3] of 61.1%. The molecule also gave a GTP binding signal, raw median fluorescence (lower = inhibition) (MCF (arbitrary fluorescence units)) in assay [5] of 202.
